Source: PubChem BioAssay (National Center for Advancing Translational Sciences (NCATS))
RGS12 GoLoco inh: inhibitors of human Gai1-RGS12 GoLoco interaction (red fluorophore); P63096; Gai1:RGS12 GoLoco peptide FP, rhodamine, 10 min; Potency, µM (series often up to 61.6 µM), for inactives: top-dose activity, negative = inhibition, actives largely listed as inhibitors; 230,000 tested, 0.44% active; AID 880; active = well fitted inhibition curve with a large enough effect, not every such curve was filed as active; inactive = no such curve, though single readings can be large or run the other way; note: potency is the fitted concentration of half-maximal effect; % is set by controls: 0 for no effect and ±100 for the full control effect; nearly all actives have a fitted effect of over 30% in size
Target sequence (P63096 whole entry, looked up): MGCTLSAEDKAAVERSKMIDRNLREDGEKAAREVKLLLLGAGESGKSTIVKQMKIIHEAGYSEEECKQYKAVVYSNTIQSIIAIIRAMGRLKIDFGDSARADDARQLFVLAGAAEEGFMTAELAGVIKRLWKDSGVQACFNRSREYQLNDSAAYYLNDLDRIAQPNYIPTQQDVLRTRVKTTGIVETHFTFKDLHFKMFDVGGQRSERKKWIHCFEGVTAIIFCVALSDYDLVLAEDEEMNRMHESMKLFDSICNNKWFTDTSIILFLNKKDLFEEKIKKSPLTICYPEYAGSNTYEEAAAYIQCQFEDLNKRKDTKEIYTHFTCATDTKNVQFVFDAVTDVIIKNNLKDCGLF
Coupling enz: counter-screen for Giardia aldolase inhibitors: coupling enzyme system; coupling enzyme system counterscreen, AmpLite Red fluorescence; activity change, negative = inhibition, % at 58.2 µM, hits read low; 290,000 tested, 0.67% active; AID 2472; in the data active = activity change below about -30%; note: % is set by controls: 0 for no effect and ±100 for the full control effect
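Coupling enzymes only (glyceraldehyde-3-phosphate) + compound, at 57.5 uM final, 10 min RT; add substrate/coupling/AmpLite Red mix, 20 min RT; fluorescence ex 525/em 598 nm. Actives flag coupling-system interference.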
HTT ATP protect: cytoprotection in Huntington HTT-Q103 PC12 cell model. PC12 HTT-Q103 induced, cytoprotection, ATP luminescence, 40 h. Potency, µM (top dose mostly 56.4 µM), for the others: cytoprotection (ATP increase), actives largely listed as activators. 230,000 tested, 0.14% active; note: potency is the fitted concentration of half-maximal effect; % of control where 0% means no effect; nearly all actives have a fitted effect of over 45% in size
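Quantitative HTS on tebufenozide-induced (100 nM) PC12 cells expressing HTTQ103 exon 1–GFP; compounds tested as a concentration series; survival measured via cellular ATP.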
VDR inhibitor: inhibitors of human vitamin D receptor | AID 504847 | VDR-SRC2-3 peptide fluorescence polarization, 2 h | 400,000 tested, 0.93% active | P11473 | Potency, µM, without a hit: max response, negative = inhibition, hits mostly inhibitors; note: potency is the fitted concentration of half-maximal effect; % is set by controls: 0 for no effect and ±100 for the full control effect
Target sequence (P11473 whole entry, looked up): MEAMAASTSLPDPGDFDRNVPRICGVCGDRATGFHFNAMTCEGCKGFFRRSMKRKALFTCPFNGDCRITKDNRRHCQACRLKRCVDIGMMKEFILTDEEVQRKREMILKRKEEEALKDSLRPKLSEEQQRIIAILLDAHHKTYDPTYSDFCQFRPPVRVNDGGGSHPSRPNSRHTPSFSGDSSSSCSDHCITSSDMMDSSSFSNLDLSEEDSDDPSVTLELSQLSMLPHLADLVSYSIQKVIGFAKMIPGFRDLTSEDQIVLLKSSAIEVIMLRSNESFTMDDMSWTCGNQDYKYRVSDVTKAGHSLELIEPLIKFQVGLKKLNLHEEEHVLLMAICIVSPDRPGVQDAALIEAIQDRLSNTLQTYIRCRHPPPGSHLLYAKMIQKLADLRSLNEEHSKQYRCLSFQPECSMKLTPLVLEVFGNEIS
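The screen uses fluorescence polarization to detect compounds that interfere with recruitment of the SRC2-3 coactivator peptide to VDR; plates are read after 2 h at room temperature.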
JMJD2E inh: JMJD2E (human) inhibition; Potency, µM (highest dose often 57.1 µM), inactives show at the highest dose activity change, negative = inhibition, usual class: inhibitors; JMJD2E catalytic domain, FDH-coupled NADH fluorescence (FDH is formaldehyde dehydrogenase); 230,000 tested, 1.6% active; active = well fitted inhibition curve with a large enough effect, not every such curve was filed as active; inconclusive = small, poorly fitted or top-dose-only effect, or another doubt; inactive = no such curve, though single readings can be large or run the other way;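 note: potency is the fitted concentration of half-maximal effect; 0% = wells with enzyme and -100% = buffer wells without enzyme; nearly all actives have a fitted effect of over 50% in size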
HTT aggregate: mutant huntingtin aggregation inhibition; PC12 HttQ103-GFP aggregates, Acumen cytometry, 40 h; Potency, µM (series often up to 46.1 µM), for the others: top-dose activity change, negative = inhibition, hits mostly inhibitors; 220,000 tested, 1.1% active; AID 1688; note: potency is the fitted concentration of half-maximal effect; % is set by controls: 0 for no effect and ±100 for the full control effect; nearly all actives have a fitted effect of over 60% in size
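Ecdysone-promoter PC12 model expressing HTT exon 1 Q103 fused to GFP, induced by tebufenozide at 100 nM final. Compounds titrated; aggregates sized 1–25 µm scored on a 488 nm laser cytometer.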
* = called active by the depositor; ? = inconclusive; . = not tested or not shown; ! = not active in a repeat; [ ] = another dose, or the depositor's remark. Compounds with a hit are over-represented: about 2.3% of the library has one in this group of screens. Unless noted, calls come from the whole dose curve; as a rule, active = well fitted curve in the direction sought with a large enough effect; inconclusive = small, poorly fitted or top-dose-only effect, or another doubt; inactive = no such curve, though single readings can be large; an effect the other way counts as inactive or inconclusive.

SMILES | RGS12 GoLoco inh | Coupling enz | HTT ATP protect | VDR inhibitor | JMJD2E inh | HTT aggregate
Cc1nn(-c2ccccc2)c2c1C1(C(=O)N(C)c3ccccc31)C(C#N)=C(N)O2 (centres undefined) | -8% | -44* | -12% | -8% | -11% | 5%
O=C(Cn1nnc2ccccc2c1=O)N[C@@H](Cc1ccccc1)C(=O)O | -1% | 5 | 0%[10 µM] | 42% | 0% | 4%[9.22 µM]
C/C(=N/NS(=O)(=O)c1ccc(CC(C)C)cc1)c1ccncc1 | . | . | . | -5% | . | .
COc1ccc(CCNC(=O)c2ccc3c(c2)NC(=O)C(CSCc2cc(C)ccc2C)N3)cc1OC (centres undefined) | . | 0 | . | . | . | .
CCN(CC)C(=O)Cn1cc(S(=O)(=O)CC(=O)N2CCOCC2)c2ccccc21 | . | . | . | -12% | . | .
N#Cc1cccc(-n2nnnc2-c2ccc3c(c2)OCO3)c1 | -1% | 1 | 2% | -10% | 0% | 3%
N#C/C(=C/c1ccc(N2CCCCCC2)o1)c1ccc(Cl)cc1 | 79% | -20 | 36% | 22µM* | -28% | -31%
COc1cccc(NC(=O)c2oc3ccccc3c2NC(=O)C23CC4CC(CC(C4)C2)C3)c1 | . | . | . | -9% | . | .
Cc1ccc(NC(=S)NNC(=S)Nc2ccc(C)cc2C)cc1 | 18% | -3 | -10%[10 µM] | 45µM* | -8% | -14%[9.22 µM]
Cc1ccccc1NC(=O)Cc1cn(C)c2ccccc12 | 6% | -9 | -1% | 6% | 2% | 9%
CCN(CC1CCCN(CCc2cccc(OC)c2)C1)C(=O)c1ccoc1C (centres undefined) | . | . | . | 4% | . | .
COc1cc2c(C#N)c(N3CCCCC3)nc(N)c2c(N)n1 | 4% | -52* | -32% | -15% | ? | 11µM*
O=C(c1cc2ccccc2o1)N1CCN(S(=O)(=O)c2ccc(F)c(F)c2F)CC1 | . | . | . | -10% | . | .
CCOc1cc(N2CCOCC2)c(OCC)cc1NC(=O)CSc1cccc[n+]1[O-] | -14% | -33* | 10%[10 µM] | 1% | ? | 1%
COc1ccc(OC)c2sc(N3CCc4ccccc4C3)nc12 | 1% | -2 | -64% | -8% | -11% | -9%
CC1=NOC(=O)/C1=C\c1ccc(-c2ccc(Br)cc2C(=O)O)o1 | -5% | 4 | -31% | 79µM* | ? | 3%
COc1ccc(-c2cc(CNC(=O)CCl)on2)cc1 | 7% | 3 | -41% | 8% | -3% | 18µM*
COc1ccccc1CNc1ncncc1-c1ccoc1 | 11% | -2 | 4% | ? | ? | .
COc1ccc(S(=O)(=O)n2c([N+](=O)[O-])cnc2C)c(C)c1C | . | 7 | . | -5% | . | .
CC[C@@H](C)[C@H](NS(=O)(=O)c1cccc2ccccc12)C(=O)N[C@H](C=O)Cc1c[nH]c2ccccc12 | 4% | . | -89% | 32µM* | . | .
COc1ccc(/C=N/N2CCN(Cc3ccccc3)CC2)cc1 | . | 0 | . | -8% | . | .
COC(=O)CCC(=O)OC1(C)C(=O)C=C2C=C(C3CC3)N(C(CO)CO)C=C2C1=O (centres undefined) | 1%[14.2 µM] | -39*! | -13%[10 µM] | -1% | ? | 8%[9.22 µM]
O=c1c(-c2ccccc2)nc2cnc(N3CCOCC3)nc2n1C1CC1 | -12% | -7 | -46% | -16% | . | .
CCN1C(=O)/C(=C\c2cccc(OC(=O)c3ccco3)c2)SC1=S | . | -38* | . | -11% | . | .
O=c1c(N2CCN(c3ccc(F)cc3)CC2)csc2ccc(F)cc12 | . | . | . | 10% | . | .
SMILES | RGS12 GoLoco inh | Coupling enz | HTT ATP protect | VDR inhibitor | JMJD2E inh | HTT aggregate
CC1(C)Cc2c(C#N)c(NCc3ccco3)nc(-c3ccco3)c2CO1 | 20% | -3 | -24%[10 µM] | 5% | ? | 1µM*
Cc1cc(Cl)ccc1NC(=O)c1cc(S(=O)(=O)N2CCOCC2)cn1C | . | . | . | 3% | . | .
O=C1O/C(=C/Br)CCC1c1cccc2ccccc12 (centres undefined) | -9% | . | . | 18µM* | 1% | .
Cn1ncc(Cl)c1C(=O)N/N=C/c1cccc(OC2CSC2)c1 | 12% | -40* | . | -9% | -8% | -10%
O=C(NCc1ccc2c(c1)OCO2)c1nc(S(=O)(=O)Cc2ccccc2F)ncc1Cl | . | 2 | . | -11% | . | .
COc1ccc(N2CCN(C(C)C(=O)N3CC(C)OC(C)C3)CC2)cc1 (centres undefined) | -2% | 0 | -30% | -4% | 22µM* | 29%
N#Cc1ccccc1Cn1c(=O)n(-c2ccc(F)c(Cl)c2)c(=O)c2sccc21 | . | . | . | 6% | . | .
CC(=O)Nc1ccc(S(=O)(=O)NN=Cc2ccc(Cl)c(Cl)c2)cc1 | . | . | . | -7% | . | .
COc1ccc(/C=C2/SC(c3ccc(C)cc3)=NC2=O)cc1OC | 86% | 3 | -50% | 50µM* | -11% | ?
O=c1ccsc2ccccc12 | . | . | . | -7% | . | .
CCN1C(=O)[C@H]2[C@H]3CN=C(SCC(=O)c4ccccc4)N3[C@@](C)(C(=O)OC)[C@H]2C1=O | . | . | . | 45µM* | . | .
Cc1cc(C)cc(CC(Cc2nc3ccccc3[nH]2)c2nc3ccccc3[nH]2)c1 (centres undefined) | -10% | -4 | -11%[10 µM] | -6% | -2% | 22µM*
Cc1ccc(C(=O)CC(=O)c2cccc(F)c2)c(O)c1 | 8% | -2 | 37% | 15% | ? | 22µM*
COc1cccc(-n2ccnc2SCC(=O)Nc2c(C)cc(C)cc2C)c1 | . | . | . | -6% | . | .
C=CC(C1=CC(=O)C(OC)=CC1=O)c1ccc(O)cc1 (centres undefined) | -6% | -35* | -12% | -18% | ? | .
O=C(C[n+]1ccccc1)N/N=C/c1cc(Br)cc(Br)c1O | . | 2 | . | -26% | . | .
Cc1ccc(NC(=O)c2oc3ccccc3c2NC(=O)c2cc3ccccc3o2)cc1 | . | . | . | -2% | . | .
ICCc1ccccc1 | 3.2µM* | . | -33% | . | . | .
COc1cc(/C=C2/C(=N)N3C(=NC2=O)SN=C3S(C)(=O)=O)ccc1OS(=O)(=O)c1ccc(C)cc1 | . | 4 | . | ? | . | .
Cc1ccc(C2=C(O)c3ccccc3C(=O)C2=O)cc1 | . | -14 | . | 3% | . | .
C=Cc1c(C)c2cc3[nH]c(cc4nc(cc5nc(cc1[nH]2)C(C)=C5CCC(=O)O)C(CCC(=O)O)=C4C)c(C)c3C=C | 13µM*! | -14 | 38% | 14µM* | -12% | -1%
COC(=O)Cn1c2[n+](c3ccccc31)CC(O)CS2 (centres undefined) | 3% | 1 | -2%[1.9 µM] | 11% | 6% | 3%
N=C1CCC(=N)c2c1c(O)c1ccccc1c2O | 8% | -32* | 9%[10 µM] | ? | ? | -24%[9.22 µM]
CN(C)CCN(Cc1ccccc1)c1ccccn1 | 6% | 2 | -3% | 1% | 32µM*! | 10%
CCOC(=O)C1CCN(c2nc(N)c3c(N)nc(SCC(=O)O)cc3c2C#N)CC1 | 54% | -32* | 9%[10 µM] | ? | ? | -1%[9.22 µM]
O=c1c2c([N+](=O)[O-])cc([N+](=O)[O-])cc2sn1-c1ccc(Br)cc1 | 5µM* | 0 | 5%[10 µM] | 25µM* | 3.5µM* | 6%
COc1ccc(-c2nc(CCNC(=O)Cc3ccc(F)cc3)cs2)cc1 | . | . | . | -6% | . | .
